# Screening results from PubChem BioAssay.
# PrPC TRFRET = reduces human prion protein on the cell surface; 370,000 compounds, 0.43% hits; cell surface PrPC, TR-FRET read-out; inhibition, % at 13.8 µM; in the data active = inhibition above about 24%; note: 0% = median of the test wells and 100% = reference compound wells
# DUSP3 inh = inhibitors of human VHR1 phosphatase (DUSP3) | AID 1654 | inhibition, % at 13.3 µM | P51452 | recombinant VHR phosphatase, pNPP absorbance | 290,000 compounds, 0.52% hits; in the data active = inhibition above about 50%
# Target sequence (P51452 whole entry, looked up): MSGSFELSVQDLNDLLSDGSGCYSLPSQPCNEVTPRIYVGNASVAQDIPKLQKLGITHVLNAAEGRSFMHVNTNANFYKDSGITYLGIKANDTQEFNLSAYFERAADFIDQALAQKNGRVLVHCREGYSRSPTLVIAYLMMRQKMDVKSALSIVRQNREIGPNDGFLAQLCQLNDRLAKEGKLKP
# SSB-PriA inh = blocks PriA binding to SSB C-terminal tail; AID 1272365; AlphaScreen SSBct-PriA binding, biotinylated peptide; inhibition, % at 33 µM; 430,000 compounds, 0.6% hits; in the data active = inhibition mostly above about 37%, no sharp cut-off; inactive = mostly below about 20%;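 note: plate controls were negative control peptide for no effect and reference peptide for full effect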
# TcdB GH inh = blocks C. difficile toxin B glycohydrolase activity. TcdB glycohydrolase enzymatic assay, plate reader. inhibition, % at 9.99 µM. 350,000 compounds, 0.24% hits; in the data active = inhibition above about 10%
# CCHF vOTU inh = blocks the CCHF virus ovarian tumor domain protease; CCHFV vOTU protease, Pep-AMC fluorescence; inhibition, % at 11.5 µM; 370,000 compounds, 0.55% hits; in the data active = inhibition above about 30%; note: 0% = vehicle wells with enzyme and 100% = no enzyme wells
# Vc quorum ag = induces V. cholerae light production without autoinducers | 350,000 compounds, 0.16% hits | V. cholerae BH1578 lux reporter, luminescence, 6 h | AID 588436 | activation, % at 18.7 µM; in the data active = activation mostly above about 9.7%, no sharp cut-off
# Active calls of the source: *; i = inactive; / = no result given; + = active, no number; ! = a repeat was not active. The list is not random: actives were taken first. Their share in the collection is about 1.5%.
SMILES,PrPC TRFRET,DUSP3 inh,SSB-PriA inh,TcdB GH inh,CCHF vOTU inh,Vc quorum ag
CN(C)S(=O)(=O)c1ccc(C(=O)Nc2nnc(-c3ccc4c(c3)CCCC4)o2)cc1,1.0,15.1,-8.8,1.3,-1.3,-0.2
COc1ccc(C)cc1NC(=O)c1ccc(NC(=O)CC2SC(N3CCCC3)=NC2=O)cc1 (stereo not drawn),-8.0,2.8,2.0,/,5.5,7.6*
N#Cc1c(N)sc(=S)c2c1CCCC2,-5.0,-11.3,64.9*,/,-7.5,1.1
NC(=O)c1coc(NC(=O)c2ccco2)n1,/,/,11.0,/,/,/
COc1ccc(/C=C(\NC(=O)c2cccs2)C(=O)NN)cc1OC,-3.1,52.0*,4.7,-3.7,2.5,-0.9
O=C(NCc1nnc2c(C(F)(F)F)cc(Cl)cn12)c1cccnc1,4.0,10.4,-11.6,12.5*,-0.8,0.9
O=C(CSc1ncc(-c2ccc(Cl)c(Cl)c2)n1Cc1ccccc1)Nc1nccs1,/,/,-6.0,/,/,/
O=C(Cn1cnc2c(-c3ccncc3)nsc2c1=O)NCCC1=CCCCC1,/,/,-6.0,/,/,/
CCOc1ccc2nc(N(CCCN3CCOCC3)C(=O)c3ccn(C)n3)sc2c1,/,/,-3.0,/,/,/
O=C(COc1cccc2c1CCN(Cc1ccccc1F)C2=O)N1CCCCC1,12.1,51.8*,-10.0,1.1,-5.5,-1.3
c1ccc(Nc2nc(NCC3CCCO3)c3ccccc3n2)cc1 (stereo not drawn),20.3,-2.6,10.7,1.1,23.3,-0.8
CC(O)C1C=C/C=C\C(=O)OC2CC3OC4C5OC5(C)CCC4(COC(=O)C4OC4(C)C(O)CO1)C2(C)C31CO1 (stereo not drawn),/,/,-21.0,/,/,/
Nc1ccc2c(c1)[nH]c(=O)c1cc(N)ccc12,11.6,/,/,21.0*,-58.2,i
O=C(Nc1nnc(Cc2cccs2)o1)c1ccc2ncsc2c1,/,/,71.0*,/,/,/
Cc1ccc(S(=O)(=O)Nc2nc3ccccc3nc2N2CCN(c3ccccc3F)CC2)cc1,1.3,50.5*,-0.8,/,14.3,i
COCCN1CCCc2ccc(NC(=O)c3cc(C)cc(C)c3)cc21,/,/,62.0*,/,/,/
CCN(CC)Cc1c[nH]c2c(C(=O)OC)cccc12,-5.0,24.9,-2.2,0.7,-12.7,16.7*
Cn1c(=NC(=O)/C=C/c2ccc([N+](=O)[O-])s2)sc2cc(Br)ccc21,/,/,-20.0,/,/,/
Cc1ccc2c(Cl)cc(Cl)c(OCC(=O)N3CCCC3)c2n1,0.5,37.1,-10.4,0.4,-5.8,i
Cc1cc(N)n(-c2nc3c(c(=O)[nH]2)CCCC3)n1,/,/,93.0*,/,/,/
CCOC(=O)c1sc2ccccc2c1S(=O)(=O)NCc1ccco1,/,/,5.0,/,/,/
CCN(CC)CCn1c2ccccc2c(=O)c2c(O)ccc(O)c21,-30.9,/,53.9*,-1.1,14.0,i
CCc1cc(=O)oc2cc(OCC(=O)NCCCn3ccnc3)ccc12,-0.8,16.6,38.7*,-0.1,-1.3,i
CS(=O)(=O)c1ccc(CC(=O)Nc2nc(-c3ccccn3)cs2)cc1,/,/,75.0*,/,/,/
CCCN1CCCc2cc(CCNS(C)(=O)=O)ccc21,/,/,70.0*,/,/,/
SMILES,PrPC TRFRET,DUSP3 inh,SSB-PriA inh,TcdB GH inh,CCHF vOTU inh,Vc quorum ag
CCCCCCNc1c([N+](=O)[O-])cc(C)cc1[N+](=O)[O-],-4.3,/,60.4*,/,-5.2,i
Cc1nn(C2CCS(=O)(=O)C2)c2nc(-c3ccccc3)cc(C(=O)Nc3ccccc3F)c12 (stereo not drawn),/,/,5.0,/,/,/
COc1ccc(S(=O)(=O)N2CCOC2CNC(=O)C(=O)NCc2ccncc2)cc1 (stereo not drawn),6.3,13.7,2.6,0.2,-8.1,i
O=C(c1ccc(C(F)(F)F)nc1)N1CC(Oc2nccs2)C1,/,/,-14.0,/,/,/
O=C(O)CNC(=O)CC1SC(=NN=Cc2ccccc2O)NC1=O (stereo not drawn),/,/,-15.7,/,/,/
CC(N)C(=O)Nc1nc(-c2ccccn2)cs1 (stereo not drawn),/,/,59.1,/,/,/
COc1ccccc1Nc1ccc(C(=O)O)cc1[N+](=O)[O-],-27.1,14.1,11.8,1.0,4.9,i
COc1cccc(CN(C)C(=O)c2ccc(COc3ccc(Cl)cc3)cc2)c1OC,-1.2,58.5*,-39.6,0.1,1.2,-4.8
Cc1noc(C)c1NC(=O)Nc1cccc2c1O[C@@H](CN(C)S(=O)(=O)c1cccs1)[C@@H](C)CN([C@@H](C)CO)C2=O,/,/,/,0.7,/,/
COc1ccccc1Nc1ccc2c(O)cc(S(=O)(=O)O)cc2c1,-6.2,/,51.4*,2.2,20.0,i
COc1cc(/C=N/N2CCCCC2)cc([N+](=O)[O-])c1O,-1.9,59.6*,/,-101.0,14.8,i
CCOCCCn1c(=N)c(C(=O)NC2CCCCC2)cc2c(=O)n3cccc(C)c3nc21,/,/,-2.0,/,/,/
Cc1cccc(-n2cc(CN(C)Cc3nccn3C)c(-c3cccc(F)c3)n2)c1,8.9,-14.5,39.1*,1.5,18.3,-0.3
O=CNCC(=O)NC1CCCCCC1,3.2,11.3,-12.3,0.9,3.7,i
COc1cccc2cc(C(=O)NCCn3ccnc3-c3ncccn3)oc12,/,/,46.0*,/,/,/
O=C(O)c1ccc(C2CCCCC2)cn1,0.6,-9.5,116.0*,/,1.0,i
CCCc1nnsc1C(=O)N1CC(S(=O)(=O)c2ccc(OC)cc2)C1,/,/,7.0,/,/,/
COc1ccc(-c2nn(-c3ccccc3)cc2C(=O)N(C)C)cc1,4.3,52.6*,-2.4,0.1,-7.2,0.5
CC(C)(C)c1cc(Cl)c(O)c(NC(=S)NC(=O)c2cccnc2)c1,1.6,9.8,-5.2,10.3*,2.6,i
C=CCOc1ccc(C(O)=C2C(=O)C(=O)N(CCCOC)C2c2ccncc2)cc1 (stereo not drawn),/,/,5.2,/,/,/
COc1cccc(C(=O)N2CCN(c3ccc(-c4ccccn4)nn3)CC2)c1OC,/,/,94.0*,/,/,/
Cc1ccc(-c2nc3sc4c(c3c(=O)n2N)CC(C)(C)OC4)cc1,-2.2,2.4,-6.7,/,-8.6,16.7*
CCOc1ccc(NC(=O)c2ccc(CC)s2)c([N+](=O)[O-])c1,-9.0,-11.2,-3.8,10.3*,7.0,-0.6
COc1ccc(/C=N/N=C2/NC(=O)C(CC(=O)NC(N)=O)S2)cc1 (stereo not drawn),-4.2,21.7,/,10.6*,15.8,i
O=C(c1c[nH]c2ccccc12)N1CC(S(=O)(=O)C2CCCCC2)C1,/,/,-8.0,/,/,/
SMILES,PrPC TRFRET,DUSP3 inh,SSB-PriA inh,TcdB GH inh,CCHF vOTU inh,Vc quorum ag
CN(C)C(=O)CSc1cccc2cccnc12,-7.5,-1.0,94.2*,/,-21.8,-0.8
Cc1sc2ncn(CC(=O)NCCN3CCOCC3)c(=O)c2c1S(=O)(=O)N1CCC(C)CC1,0.3,2.0,-2.1,0.4,-10.2,i
O=S(=O)(c1ccccc1)N1CCC(c2ccccn2)C1 (stereo not drawn),/,/,40.0*,/,/,/
Nc1nonc1-n1nnc(C(=O)N/N=C/c2cccc(F)c2)c1CN1CCCC1,2.4,/,/,0.2,-4.9,28.1*
Cc1ccc(S(=O)(=O)N2CCN(C(=O)c3c(C)nn(-c4ccccc4)c3Cl)CC2)cc1,-5.9,4.9,-11.1,/,-11.6,-3.6
CCCn1c(=O)c(C(=O)NCCc2ccccc2)c(O)c2ccccc21,-1.4,53.9*,-1.7,-0.2,-1.0,0.7
Cc1c(NC(=O)C(=O)C=C(O)c2ccc(Cl)cc2)c(=O)n(-c2ccccc2)n1C,/,/,5.1,/,/,/
CN(C)C(CNC(=O)C(=O)Nc1cc(F)ccc1F)c1cccc2ccccc12 (stereo not drawn),/,/,-1.0,/,/,/
O=C(Nc1ccccc1F)N1CCSC1c1ccc(Cl)c(Cl)c1 (stereo not drawn),/,/,3.0,/,/,/
COc1ccccc1-c1ccc(N2CCC(NC(=O)Cc3cccs3)CC2)nn1,/,/,1.0,/,/,/
COc1ccc(N2CC(C(=O)N[C@@H](CC(C)C)C(=O)NC3CCCCC3)CC2=O)cc1 (stereo partly drawn),1.7,55.5*,0.1,0.1,17.8,-4.3
CC(C)(C)NC(=O)C(c1ccncc1)N(Cc1cccs1)C(=O)Cn1nnc(-c2ccc(F)cc2)n1 (stereo not drawn),10.2,52.9*,9.6,/,9.4,0.3
COc1ccccc1C(C)Nc1ccc(S(=O)(=O)N2CCN(C)CC2)cc1[N+](=O)[O-] (stereo not drawn),-14.3,/,56.6*,-6.6,1.1,-0.3
